Assay results reported in PubChem BioAssay (NCI).
This is part of a sample that, as a whole, favours compounds with a hit. Of some 79,000 tested, about 15% had one in any assay. Activity calls are given as the source filed them. No stated cut-off is given here; in the data, active means growth inhibition above about 70%; inactive means the rest.

Tests used:
[1] = NCI Yeast Anticancer Drug Screen. Data for the rad50 strain (AID 155);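 further: 0% = growth of vehicle-only cultures of the same strain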; conditions: S. cerevisiae rad50 strain growth inhibition, stronger effect = higher value
Procedure, shortened: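 Readout: growth inhibition relative to vehicle-treated cultures. Compound exposure was carried out in a genetically defined yeast strain deficient in DNA damage repair.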

[2] = NCI Yeast Anticancer Drug Screen. Data for the mec2-1 strain (AID 157); conditions: S. cerevisiae mec2-1 strain, stronger effect = higher value
Procedure, shortened: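 Using mec2-1 yeast: add compound, measure growth, express inhibition versus vehicle-treated cultures.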

[3] = NCI Yeast Anticancer Drug Screen. Data for the sgs1 mgt1 strain (AID 161);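 further: 0% = growth of cultures given vehicle only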; conditions: S. cerevisiae sgs1 mgt1 strain, stronger effect = higher value
Procedure, shortened: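 Growth of a repair-deficient yeast mutant was monitored after compound treatment and expressed as inhibition relative to vehicle-treated cultures.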

[4] = NCI Yeast Anticancer Drug Screen. Data for the cln2 rad14 strain (AID 165);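 further: 0% = growth equal to vehicle treated cultures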; conditions: S. cerevisiae cln2 rad14 strain, stronger effect = higher value
Procedure, shortened: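 Yeast strain cln2 rad14, bearing defects in cell cycle control and DNA repair, serves as the test system; values reflect growth inhibition compared with vehicle.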

[5] = NCI Yeast Anticancer Drug Screen. Data for the bub3 strain (AID 167); conditions: S. cerevisiae bub3 mutant strain, stronger effect = higher value
Procedure, shortened: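 Readout: yeast growth inhibition, expressed relative to vehicle-only wells. The test organism is a mutant strain from a panel with lesions in DNA repair or checkpoint genes.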

[6] = NCI Yeast Anticancer Drug Screen. Data for the mlh1 rad18 strain (AID 175); conditions: S. cerevisiae mlh1 rad18 strain growth inhibition, stronger effect = higher value
Procedure, shortened: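 Steps: expose repair-defective yeast to compound; measure growth; express inhibition against vehicle-treated controls.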

[7] = at 5.0 µM (retest, dose inferred, filed as 0.5)
[8] = at 50.0 µM (retest, dose inferred, filed as 5.0)

Measured: growth inhibition

COc1ccc2c(c1OC)C1=C(C2=O)c2cc3c(cc2CCN1)OCO3
inactive: [1]; [7] -4% | [1]; at 50.0 µM 23.1% | [2]; [7] 0% | [2]; at 50.0 µM 45.7% | [3]; [7] 9% | [3]; at 50.0 µM 61.5% | [4]; [7] 2% | [4]; at 50.0 µM 40.9% | [5]; [7] -15% | [5]; [8] 51% | [5]; at 50.0 µM 68.4% | [6]; [7] 8% | [6]; at 50.0 µM 53.1%
active: [1]; [8] 76% | [2]; [8] 86% | [3]; [8] 92% | [4]; [8] 95% | [6]; [8] 93%

ClC1(Cl)c2ccccc2-c2ccccc21
inactive: [1]; [7] -147% | [1]; [8] -36% | [1]; at 50.0 µM 7.55% | [2]; [7] -51% | [2]; [8] -40% | [2]; at 50.0 µM -4.1% | [3]; [7] -59% | [3]; [8] -49% | [3]; at 50.0 µM -7.05% | [4]; [7] -55% | [4]; [8] -54% | [4]; at 50.0 µM 43.4% | [5]; [7] -67% | [5]; [8] -55% | [5]; at 50.0 µM -21% | [6]; [7] -115% | [6]; [8] -79% | [6]; at 50.0 µM -2.85%

CC(C)OC(=O)c1ccc(NC(=O)CCl)cc1
inactive: [1]; [7] 0% | [1]; [8] -1% | [1]; at 50.0 µM 66.7% | [2]; [7] -1% | [2]; [8] 5% | [2]; at 50.0 µM 59.8% | [3]; [7] 3% | [3]; [8] -8% | [4]; [7] -1% | [4]; [8] 5% | [4]; at 50.0 µM 31.9% | [5]; [7] -4% | [5]; [8] -2% | [5]; at 50.0 µM 61% | [6]; [7] -5% | [6]; [8] 6%
active: [3]; at 50.0 µM 79.1% | [6]; at 50.0 µM 76.2%

CCN1/C(=C/C=C/C=C\C=C\c2sc3ccc4ccccc4c3[n+]2CC)Sc2ccc3ccccc3c21
inactive: [1]; [7] 28% | [1]; [8] 68% | [1]; at 50.0 µM 49.2% | [2]; [7] 21% | [2]; at 50.0 µM 46.8% | [3]; [7] 25% | [3]; at 50.0 µM 47.6% | [4]; [7] 48% | [4]; [8] 65% | [4]; at 50.0 µM 54% | [5]; [7] 34% | [5]; [8] 65% | [5]; at 50.0 µM 30.4% | [6]; [7] 25% | [6]; at 50.0 µM 40.6%
active: [2]; [8] 80% | [3]; [8] 75% | [6]; [8] 73%

Clc1ccc(SSN2CCCCC2)cc1
inactive: [1]; [7] 2% | [1]; [8] 65% | [2]; [7] -1% | [2]; [8] 45% | [3]; [7] 2% | [4]; [7] 6% | [4]; [8] 17% | [4]; at 50.0 µM 7.1% | [5]; [7] -1% | [6]; [7] 3%
active: [1]; at 50.0 µM 89% | [2]; at 50.0 µM 80.3% | [3]; [8] 82% | [3]; at 50.0 µM 87.8% | [5]; [8] 70% | [5]; at 50.0 µM 77.7% | [6]; [8] 84% | [6]; at 50.0 µM 88.4%

N/C(=N\N=C\c1cc(I)cc(I)c1O)NO
active: [1]; [8] 98% | [1]; at 50.0 µM 95.5% | [2]; [8] 96% | [2]; at 50.0 µM 95.3% | [3]; [8] 98% | [3]; at 50.0 µM 97.6% | [4]; [8] 89% | [4]; at 50.0 µM 93.7% | [5]; [8] 99% | [5]; at 50.0 µM 96.7% | [6]; [8] 99% | [6]; at 50.0 µM 97.9%
inactive: [1]; [7] 11% | [2]; [7] 1% | [3]; [7] 2% | [4]; [7] 38% | [5]; [7] -2% | [6]; [7] 24%

CC(c1ccccc1C(=O)O)c1cccc2ccccc12 (stereo not given)
active: [1]; [8] 89% | [1]; at 50.0 µM 87.3% | [2]; [8] 91% | [2]; at 50.0 µM 92.3% | [3]; [8] 90% | [3]; at 50.0 µM 83.3% | [4]; [8] 98% | [4]; at 50.0 µM 97.5% | [5]; [8] 88% | [5]; at 50.0 µM 91.5% | [6]; [8] 92% | [6]; at 50.0 µM 92.8%
inactive: [1]; [7] 4% | [2]; [7] -3% | [3]; [7] 6% | [4]; [7] 6% | [5]; [7] -7% | [6]; [7] -12%

OCCN1c2ccccc2Sc2ccc(Cl)cc21
active: [1]; [8] 97% | [1]; at 50.0 µM 89.3% | [2]; [8] 98% | [2]; at 50.0 µM 92% | [3]; at 50.0 µM 90.8% | [4]; [8] 98% | [4]; at 50.0 µM 86.8% | [5]; [8] 97% | [5]; at 50.0 µM 91.3% | [6]; [8] 98% | [6]; at 50.0 µM 88.5%
inactive: [1]; [7] -1% | [2]; [7] -18% | [3]; [7] -14% | [3]; [8] 40% | [4]; [7] 30% | [5]; [7] 1% | [6]; [7] 12%

CCCCCCCCCCNCCSSCCNC(C)=O
active: [1]; [7] 89% | [1]; [8] 98% | [1]; at 50.0 µM 99.2% | [2]; [7] 87% | [2]; [8] 99% | [2]; at 50.0 µM 99.4% | [3]; [7] 97% | [3]; [8] 99% | [3]; at 50.0 µM 99.3% | [4]; [7] 79% | [4]; [8] 92% | [4]; at 50.0 µM 98.4% | [5]; [7] 90% | [5]; [8] 98% | [5]; at 50.0 µM 99.5% | [6]; [7] 90% | [6]; [8] 99% | [6]; at 50.0 µM 99.3%

O=C(CC1(O)C(=O)Nc2c(Cl)cc(Cl)cc21)c1ccc(Br)cc1Br (stereo not given)
active: [1]; [8] 98% | [1]; at 50.0 µM 92.3% | [2]; [7] 96% | [2]; [8] 99% | [2]; at 50.0 µM 90.8% | [3]; [7] 97% | [3]; [8] 92% | [3]; at 50.0 µM 91.3% | [4]; [7] 94% | [4]; [8] 93% | [4]; at 50.0 µM 90.7% | [5]; [7] 97% | [5]; [8] 93% | [5]; at 50.0 µM 93.8% | [6]; [8] 98% | [6]; at 50.0 µM 92.2%
inactive: [1]; [7] 55% | [6]; [7] 58%
